Laboratory results from ChEMBL document CHEMBL2218924, “A broad activity screen in support of a chemogenomic map for kinase signalling research and drug discovery” (Biochem J, 2013).

How the values were obtained:
[1] = biological target: Death-associated protein kinase 1 (Homo sapiens) (UniProt P53355); details: at 10 µM
[2] = biological target: Death-associated protein kinase 2 (Homo sapiens) (UniProt Q9UIK4); details: at 1 µM
[3] = biological target: Death-associated protein kinase 2 (Homo sapiens) (UniProt Q9UIK4); details: at 10 µM
[4] = biological target: T1, Serine/threonine-protein kinase DCLK2 (Homo sapiens) (UniProt Q8N568); details: at 1 µM
T1 sequence (whole entry): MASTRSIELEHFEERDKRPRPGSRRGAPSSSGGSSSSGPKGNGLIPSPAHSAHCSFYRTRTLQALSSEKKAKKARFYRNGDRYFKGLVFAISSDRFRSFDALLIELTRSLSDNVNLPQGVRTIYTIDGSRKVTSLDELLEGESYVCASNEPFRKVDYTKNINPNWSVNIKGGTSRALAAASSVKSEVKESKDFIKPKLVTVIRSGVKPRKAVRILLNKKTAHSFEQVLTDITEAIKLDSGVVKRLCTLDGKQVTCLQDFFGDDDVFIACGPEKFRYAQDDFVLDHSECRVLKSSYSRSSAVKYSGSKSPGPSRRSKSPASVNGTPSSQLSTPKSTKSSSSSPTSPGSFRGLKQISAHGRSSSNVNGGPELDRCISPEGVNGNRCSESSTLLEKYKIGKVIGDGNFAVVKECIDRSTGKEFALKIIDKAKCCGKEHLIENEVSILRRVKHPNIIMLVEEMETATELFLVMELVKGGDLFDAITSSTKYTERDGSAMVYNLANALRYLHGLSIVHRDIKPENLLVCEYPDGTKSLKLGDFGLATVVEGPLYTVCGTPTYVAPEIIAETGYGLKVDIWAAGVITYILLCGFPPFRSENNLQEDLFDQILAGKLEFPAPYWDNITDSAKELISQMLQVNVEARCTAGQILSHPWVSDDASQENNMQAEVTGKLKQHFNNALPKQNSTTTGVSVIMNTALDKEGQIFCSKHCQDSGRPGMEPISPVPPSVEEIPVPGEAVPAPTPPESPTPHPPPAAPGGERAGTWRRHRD

[5] = biological target: T1, Serine/threonine-protein kinase DCLK2 (Homo sapiens); details: at 10 µM
[6] = biological target: T2, Discoidin domain-containing receptor 2 (Homo sapiens) (UniProt Q16832); details: at 10 µM
T2 sequence (whole entry): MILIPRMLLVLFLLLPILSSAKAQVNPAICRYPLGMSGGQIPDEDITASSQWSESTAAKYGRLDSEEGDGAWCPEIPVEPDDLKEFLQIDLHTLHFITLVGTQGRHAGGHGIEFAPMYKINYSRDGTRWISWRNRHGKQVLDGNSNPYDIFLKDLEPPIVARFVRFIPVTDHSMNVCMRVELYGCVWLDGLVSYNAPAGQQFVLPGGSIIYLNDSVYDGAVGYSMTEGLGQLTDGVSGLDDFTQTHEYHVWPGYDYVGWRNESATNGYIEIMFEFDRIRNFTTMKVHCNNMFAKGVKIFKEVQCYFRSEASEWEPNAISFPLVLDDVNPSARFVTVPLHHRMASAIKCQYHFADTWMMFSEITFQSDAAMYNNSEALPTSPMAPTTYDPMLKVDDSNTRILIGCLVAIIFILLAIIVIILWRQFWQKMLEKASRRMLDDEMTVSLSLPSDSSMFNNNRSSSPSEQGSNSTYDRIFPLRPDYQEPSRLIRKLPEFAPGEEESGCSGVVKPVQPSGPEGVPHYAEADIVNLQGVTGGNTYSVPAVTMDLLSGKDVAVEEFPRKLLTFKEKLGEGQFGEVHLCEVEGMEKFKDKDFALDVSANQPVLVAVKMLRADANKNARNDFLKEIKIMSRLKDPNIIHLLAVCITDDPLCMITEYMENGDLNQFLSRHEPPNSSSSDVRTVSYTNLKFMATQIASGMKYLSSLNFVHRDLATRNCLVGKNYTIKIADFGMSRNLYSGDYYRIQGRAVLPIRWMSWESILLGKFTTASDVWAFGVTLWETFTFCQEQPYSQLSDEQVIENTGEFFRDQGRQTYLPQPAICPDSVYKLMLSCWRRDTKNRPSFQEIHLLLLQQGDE

[7] = biological target: T3, Myotonin-protein kinase (Homo sapiens) (UniProt Q09013); details: at 1 µM
T3 sequence (whole entry): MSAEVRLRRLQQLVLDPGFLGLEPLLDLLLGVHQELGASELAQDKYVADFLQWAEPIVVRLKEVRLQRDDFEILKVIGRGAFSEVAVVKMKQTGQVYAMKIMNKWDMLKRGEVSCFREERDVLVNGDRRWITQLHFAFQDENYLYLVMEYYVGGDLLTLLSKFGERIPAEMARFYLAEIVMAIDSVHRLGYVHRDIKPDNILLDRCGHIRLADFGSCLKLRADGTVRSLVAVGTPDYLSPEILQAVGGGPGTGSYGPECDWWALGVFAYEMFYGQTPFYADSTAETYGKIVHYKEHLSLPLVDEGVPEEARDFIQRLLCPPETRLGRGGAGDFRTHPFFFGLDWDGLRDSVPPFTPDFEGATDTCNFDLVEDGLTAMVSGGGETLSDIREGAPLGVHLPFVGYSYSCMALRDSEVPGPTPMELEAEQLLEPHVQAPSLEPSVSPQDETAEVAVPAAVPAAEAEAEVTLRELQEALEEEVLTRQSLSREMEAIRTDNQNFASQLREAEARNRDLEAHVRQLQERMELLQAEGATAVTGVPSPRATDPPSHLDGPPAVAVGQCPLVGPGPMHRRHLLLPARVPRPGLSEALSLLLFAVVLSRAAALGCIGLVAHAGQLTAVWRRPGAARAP

[8] = biological target: T3, Myotonin-protein kinase (Homo sapiens); details: at 10 µM
[9] = biological target: T4, Dual specificity tyrosine-phosphorylation-regulated kinase 2 (Homo sapiens) (UniProt Q92630); details: at 10 µM
T4 sequence (whole entry): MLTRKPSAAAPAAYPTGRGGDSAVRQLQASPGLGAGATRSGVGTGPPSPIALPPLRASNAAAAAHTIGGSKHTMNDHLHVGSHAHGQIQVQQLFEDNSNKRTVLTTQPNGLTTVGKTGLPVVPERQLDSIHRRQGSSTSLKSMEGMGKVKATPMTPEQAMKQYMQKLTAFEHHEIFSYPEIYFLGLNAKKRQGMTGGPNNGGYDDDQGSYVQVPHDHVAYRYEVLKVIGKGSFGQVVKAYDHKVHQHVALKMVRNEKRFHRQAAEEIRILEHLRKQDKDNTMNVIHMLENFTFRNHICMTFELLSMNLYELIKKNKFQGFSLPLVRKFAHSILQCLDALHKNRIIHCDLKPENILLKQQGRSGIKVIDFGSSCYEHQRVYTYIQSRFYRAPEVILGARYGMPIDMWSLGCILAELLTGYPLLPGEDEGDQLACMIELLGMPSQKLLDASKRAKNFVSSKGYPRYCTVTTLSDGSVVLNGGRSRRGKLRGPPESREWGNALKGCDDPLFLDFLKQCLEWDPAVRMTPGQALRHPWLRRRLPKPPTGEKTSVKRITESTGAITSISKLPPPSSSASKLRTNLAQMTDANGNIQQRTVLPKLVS

[10] = biological target: T5, Ephrin type-A receptor 1 (Homo sapiens) (UniProt P21709); details: at 1 µM
T5 sequence (whole entry): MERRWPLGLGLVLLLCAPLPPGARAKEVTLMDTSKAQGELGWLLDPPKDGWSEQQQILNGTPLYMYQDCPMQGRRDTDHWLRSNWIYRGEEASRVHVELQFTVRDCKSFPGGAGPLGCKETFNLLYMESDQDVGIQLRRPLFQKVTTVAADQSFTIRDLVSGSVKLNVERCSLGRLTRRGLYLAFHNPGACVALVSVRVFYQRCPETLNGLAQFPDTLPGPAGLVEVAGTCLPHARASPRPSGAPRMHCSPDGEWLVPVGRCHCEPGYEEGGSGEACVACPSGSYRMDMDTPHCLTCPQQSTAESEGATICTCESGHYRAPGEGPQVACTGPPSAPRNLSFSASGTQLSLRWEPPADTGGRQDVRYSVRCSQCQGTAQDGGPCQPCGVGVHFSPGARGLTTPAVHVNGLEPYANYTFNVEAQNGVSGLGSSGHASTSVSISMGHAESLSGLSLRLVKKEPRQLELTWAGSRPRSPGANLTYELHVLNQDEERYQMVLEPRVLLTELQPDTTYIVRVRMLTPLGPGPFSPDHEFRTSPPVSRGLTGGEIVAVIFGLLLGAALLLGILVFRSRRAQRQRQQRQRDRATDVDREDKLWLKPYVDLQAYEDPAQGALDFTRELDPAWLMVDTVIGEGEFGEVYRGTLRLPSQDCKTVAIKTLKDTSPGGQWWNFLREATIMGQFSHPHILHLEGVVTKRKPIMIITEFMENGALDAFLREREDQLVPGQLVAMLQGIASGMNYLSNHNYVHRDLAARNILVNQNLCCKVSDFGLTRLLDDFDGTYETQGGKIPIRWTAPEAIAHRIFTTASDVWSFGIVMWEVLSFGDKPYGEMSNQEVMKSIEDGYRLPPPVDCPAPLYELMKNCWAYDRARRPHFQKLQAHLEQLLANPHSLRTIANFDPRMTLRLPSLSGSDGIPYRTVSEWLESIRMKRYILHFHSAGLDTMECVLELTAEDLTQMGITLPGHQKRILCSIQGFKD

[11] = biological target: T5, Ephrin type-A receptor 1 (Homo sapiens); details: at 10 µM
[12] = biological target: T6, Ephrin type-A receptor 3 (Homo sapiens) (UniProt P29320); details: at 1 µM
T6 sequence (whole entry): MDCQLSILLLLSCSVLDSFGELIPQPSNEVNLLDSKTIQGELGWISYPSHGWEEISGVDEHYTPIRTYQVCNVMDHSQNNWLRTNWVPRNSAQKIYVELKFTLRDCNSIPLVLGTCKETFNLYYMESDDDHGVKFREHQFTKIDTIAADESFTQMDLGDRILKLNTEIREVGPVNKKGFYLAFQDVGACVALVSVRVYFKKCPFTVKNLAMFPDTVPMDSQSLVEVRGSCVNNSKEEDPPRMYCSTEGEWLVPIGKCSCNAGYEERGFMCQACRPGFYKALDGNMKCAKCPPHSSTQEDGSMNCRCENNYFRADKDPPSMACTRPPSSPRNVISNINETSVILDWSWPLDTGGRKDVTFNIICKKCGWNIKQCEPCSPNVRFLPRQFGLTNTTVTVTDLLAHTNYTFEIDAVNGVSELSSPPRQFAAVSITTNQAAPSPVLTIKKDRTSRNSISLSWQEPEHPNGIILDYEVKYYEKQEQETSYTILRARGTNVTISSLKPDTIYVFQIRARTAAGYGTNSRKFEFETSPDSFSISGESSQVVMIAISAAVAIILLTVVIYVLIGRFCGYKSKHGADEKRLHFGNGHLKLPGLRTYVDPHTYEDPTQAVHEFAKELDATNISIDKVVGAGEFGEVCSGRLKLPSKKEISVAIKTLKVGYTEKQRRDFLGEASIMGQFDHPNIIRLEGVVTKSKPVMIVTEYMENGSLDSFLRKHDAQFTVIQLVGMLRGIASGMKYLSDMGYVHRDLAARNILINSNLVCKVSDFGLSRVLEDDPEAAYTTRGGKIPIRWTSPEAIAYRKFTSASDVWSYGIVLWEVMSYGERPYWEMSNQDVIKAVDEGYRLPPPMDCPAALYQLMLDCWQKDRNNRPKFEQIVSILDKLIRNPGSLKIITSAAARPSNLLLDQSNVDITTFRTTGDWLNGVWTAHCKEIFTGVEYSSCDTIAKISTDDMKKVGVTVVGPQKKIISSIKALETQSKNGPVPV

[13] = biological target: T2, Discoidin domain-containing receptor 2 (Homo sapiens); details: at 1 µM
[14] = biological target: T7, Serine/threonine-protein kinase 17A (Homo sapiens) (UniProt Q9UEE5); details: at 1 µM
T7 sequence (whole entry): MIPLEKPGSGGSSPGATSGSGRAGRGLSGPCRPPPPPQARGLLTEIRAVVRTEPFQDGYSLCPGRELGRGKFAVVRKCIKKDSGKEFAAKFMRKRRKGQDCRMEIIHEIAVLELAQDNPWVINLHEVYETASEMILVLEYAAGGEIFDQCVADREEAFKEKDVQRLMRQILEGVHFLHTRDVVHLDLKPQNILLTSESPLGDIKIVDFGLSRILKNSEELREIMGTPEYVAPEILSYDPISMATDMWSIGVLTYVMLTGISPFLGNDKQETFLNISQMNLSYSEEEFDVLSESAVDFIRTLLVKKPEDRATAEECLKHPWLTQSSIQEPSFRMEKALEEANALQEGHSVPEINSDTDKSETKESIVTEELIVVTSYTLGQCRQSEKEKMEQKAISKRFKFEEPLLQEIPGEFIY

[15] = biological target: T7, Serine/threonine-protein kinase 17A (Homo sapiens); details: at 10 µM
[16] = biological target: T4, Dual specificity tyrosine-phosphorylation-regulated kinase 2 (Homo sapiens); details: at 1 µM
[17] = biological target: Ephrin type-A receptor 2 (Homo sapiens) (UniProt P29317); details: at 1 µM
Ephrin type-A receptor 2 (Homo sapiens), sequence (P29317 whole entry): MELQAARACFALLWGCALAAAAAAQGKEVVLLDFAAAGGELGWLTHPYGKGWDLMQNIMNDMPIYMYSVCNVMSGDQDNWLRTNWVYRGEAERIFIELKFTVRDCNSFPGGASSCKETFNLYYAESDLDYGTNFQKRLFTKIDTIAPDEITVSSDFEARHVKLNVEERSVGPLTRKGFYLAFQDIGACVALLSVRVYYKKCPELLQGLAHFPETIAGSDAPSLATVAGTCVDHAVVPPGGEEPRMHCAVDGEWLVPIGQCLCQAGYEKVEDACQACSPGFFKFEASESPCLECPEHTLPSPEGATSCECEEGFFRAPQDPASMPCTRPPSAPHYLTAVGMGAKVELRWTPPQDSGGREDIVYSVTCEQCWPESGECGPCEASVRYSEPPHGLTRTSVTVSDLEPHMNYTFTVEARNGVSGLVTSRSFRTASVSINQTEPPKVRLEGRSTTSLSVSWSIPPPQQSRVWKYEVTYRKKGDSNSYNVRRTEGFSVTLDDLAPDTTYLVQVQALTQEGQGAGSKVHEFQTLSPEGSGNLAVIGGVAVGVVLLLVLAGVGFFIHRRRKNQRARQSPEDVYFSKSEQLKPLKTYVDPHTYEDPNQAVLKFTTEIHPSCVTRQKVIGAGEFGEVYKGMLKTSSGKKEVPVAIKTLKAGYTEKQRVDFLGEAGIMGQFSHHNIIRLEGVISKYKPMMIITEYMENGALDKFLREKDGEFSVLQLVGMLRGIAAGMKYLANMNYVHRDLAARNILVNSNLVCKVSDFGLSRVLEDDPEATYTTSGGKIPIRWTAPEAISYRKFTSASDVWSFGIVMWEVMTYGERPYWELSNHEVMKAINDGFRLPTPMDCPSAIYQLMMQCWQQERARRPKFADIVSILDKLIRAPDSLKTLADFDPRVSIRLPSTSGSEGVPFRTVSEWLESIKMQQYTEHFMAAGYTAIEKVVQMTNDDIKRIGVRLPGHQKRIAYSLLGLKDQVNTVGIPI

[18] = biological target: Ephrin type-A receptor 2 (Homo sapiens) (UniProt P29317); details: at 10 µM

Death-associated protein kinase 1 (Homo sapiens), sequence (P53355 whole entry, looked up): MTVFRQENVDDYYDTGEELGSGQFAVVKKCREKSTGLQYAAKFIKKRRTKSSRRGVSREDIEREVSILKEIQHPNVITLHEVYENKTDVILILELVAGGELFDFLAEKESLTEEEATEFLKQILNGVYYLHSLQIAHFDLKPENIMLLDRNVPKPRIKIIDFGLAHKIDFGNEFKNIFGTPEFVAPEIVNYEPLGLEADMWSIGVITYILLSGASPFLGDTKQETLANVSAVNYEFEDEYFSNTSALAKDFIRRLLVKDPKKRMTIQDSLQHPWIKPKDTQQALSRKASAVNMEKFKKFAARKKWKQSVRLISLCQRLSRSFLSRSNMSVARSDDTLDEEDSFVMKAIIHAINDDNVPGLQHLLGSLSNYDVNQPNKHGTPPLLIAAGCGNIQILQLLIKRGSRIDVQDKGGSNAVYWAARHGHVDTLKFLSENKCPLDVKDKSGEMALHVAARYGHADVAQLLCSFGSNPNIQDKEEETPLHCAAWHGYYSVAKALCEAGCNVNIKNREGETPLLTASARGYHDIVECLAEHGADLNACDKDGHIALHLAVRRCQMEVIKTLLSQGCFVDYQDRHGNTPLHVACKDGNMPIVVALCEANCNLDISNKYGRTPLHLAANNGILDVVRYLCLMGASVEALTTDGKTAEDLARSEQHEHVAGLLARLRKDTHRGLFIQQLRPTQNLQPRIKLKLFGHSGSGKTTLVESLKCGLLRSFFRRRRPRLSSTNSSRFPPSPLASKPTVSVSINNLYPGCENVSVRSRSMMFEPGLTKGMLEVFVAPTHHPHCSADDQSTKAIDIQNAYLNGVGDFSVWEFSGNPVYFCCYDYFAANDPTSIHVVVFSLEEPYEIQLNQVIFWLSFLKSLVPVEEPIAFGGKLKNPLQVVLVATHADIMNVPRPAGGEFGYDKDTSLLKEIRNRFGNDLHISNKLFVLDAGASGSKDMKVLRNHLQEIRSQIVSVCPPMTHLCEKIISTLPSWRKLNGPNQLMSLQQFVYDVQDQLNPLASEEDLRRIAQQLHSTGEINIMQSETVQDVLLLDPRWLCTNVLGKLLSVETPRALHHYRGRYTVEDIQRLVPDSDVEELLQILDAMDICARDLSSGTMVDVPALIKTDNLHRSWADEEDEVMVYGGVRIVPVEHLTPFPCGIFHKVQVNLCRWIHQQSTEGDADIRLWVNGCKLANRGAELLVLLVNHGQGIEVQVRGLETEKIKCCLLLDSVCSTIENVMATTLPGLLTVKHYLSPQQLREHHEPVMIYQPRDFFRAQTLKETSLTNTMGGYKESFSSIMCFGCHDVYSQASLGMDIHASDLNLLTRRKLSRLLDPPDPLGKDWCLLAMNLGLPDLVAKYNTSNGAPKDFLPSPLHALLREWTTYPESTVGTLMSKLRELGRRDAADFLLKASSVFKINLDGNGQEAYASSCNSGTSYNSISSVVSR
Death-associated protein kinase 2 (Homo sapiens), sequence (Q9UIK4 whole entry, looked up): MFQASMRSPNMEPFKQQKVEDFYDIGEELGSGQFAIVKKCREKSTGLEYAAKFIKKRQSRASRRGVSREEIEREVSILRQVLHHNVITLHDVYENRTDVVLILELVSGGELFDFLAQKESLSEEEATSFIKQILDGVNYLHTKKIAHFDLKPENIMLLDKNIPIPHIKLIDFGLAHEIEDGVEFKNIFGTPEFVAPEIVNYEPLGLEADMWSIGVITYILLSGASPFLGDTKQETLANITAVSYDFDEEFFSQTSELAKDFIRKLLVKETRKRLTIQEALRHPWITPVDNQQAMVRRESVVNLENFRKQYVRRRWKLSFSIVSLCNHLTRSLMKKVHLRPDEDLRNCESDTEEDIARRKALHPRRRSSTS

CCCC(=O)Oc1ccc2[nH]c(C(=O)c3cc4ccccc4[nH]3)cc2c1
residual activity [1]: 68% | residual activity [2]: 95% | residual activity [3]: 104% | residual activity [4]: 82% | residual activity [5]: 93% | residual activity [6]: 101% | residual activity [7]: 132% | residual activity [8]: 133% | residual activity [9]: 102% | residual activity [10]: 88% | residual activity [11]: 94% | residual activity [12]: 107%

O=C1NC(=O)c2c1c1c3ccccc3[nH]c1n1cncc21
residual activity [1]: 41% | residual activity [2]: 9% | residual activity [3]: -1% | residual activity [4]: 96% | residual activity [5]: 85% | residual activity [13]: 85% | residual activity [6]: 91% | residual activity [14]: 10% | residual activity [15]: 6% | residual activity [16]: 68% | residual activity [9]: 57% | residual activity [10]: 74% | residual activity [11]: 50% | residual activity [17]: 87% | residual activity [18]: 86% | residual activity [12]: 91%

Nc1n[nH]c2nc3ccccc3nc12
residual activity [1]: 96% | residual activity [4]: 98% | residual activity [5]: 84% | residual activity [7]: 98% | residual activity [8]: 76% | residual activity [14]: 86% | residual activity [15]: 50% | residual activity [16]: 92% | residual activity [9]: 41% | residual activity [10]: 87% | residual activity [11]: 83% | residual activity [12]: 98%
